In assay [1] the target is Cytochrome P450 2C9 (Homo sapiens) (UniProt P11712). Briefly: qHTS Assay for Inhibitors and Substrates of Cytochrome P450 2C9 (AID 883). Further: on the % scale 0 is the no-effect control and ±100 the full control effect; nearly all actives have a fitted effect of over 60% in size. The procedure, abridged:
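Luminescent read-out of deoxyluciferin hydroxylation, normalized to 57uM sulphaphenazole (AC100). Reaction: 10nM enzyme, 100uM Luciferin-H (equal to KM), 25mM KPO4, 10 min compound preincubation, then 60 min with NADPH regeneration, both at 37C.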
(In general: qHTS replaces the single test concentration by a dilution series.)

Assay [2] addresses Cytochrome P450 3A4 (Homo sapiens) (UniProt P08684). Briefly: qHTS Assay for Activators of Cytochrome P450 3A4 (AID 885). Further: nearly all actives have a fitted effect of over 65% in size. A digest of the protocol:
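Steps: enzyme/substrate mix dispensed; compound added, 10 min RT; NADPH regeneration solution added, 60 min RT; luciferin detection buffer stops reaction; 20 min later luminescence measured.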

Assay [3] concerns the target Cytochrome P450 2D6 (Homo sapiens) (UniProt P10635). Briefly: qHTS Assay for Inhibitors and Substrates of Cytochrome P450 2D6 (AID 891). Further: nearly all actives have a fitted effect of over 60% in size. Further: potency means the concentration at half of the fitted maximal effect.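 On activity change, negative = inhibition: luciferin methyl ether substrate demethylated by CYP2D6 with NADPH regeneration; on the % scale 0 is the no-effect control and ±100 the full control effect.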 A digest of the protocol:
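Human CYP2D6 (5 nM) with 30 uM Luciferin-ME EGE (at Km) in 100 mM KPO4, compound preincubated 10 min, then NADPH regeneration system for 60 min at room temperature. Luciferin read by luminescence; normalized to 1.43 uM quinidine.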

Assay [4] has as its target Cytochrome P450 2C19 (Homo sapiens) (UniProt P33261). Nature of the assay: qHTS Assay for Inhibitors and Substrates of Cytochrome P450 2C19 (AID 899). Further: nearly all actives have a fitted effect of over 60% in size. Further: potency means the concentration at half of the fitted maximal effect. On activity, negative = inhibition: on the % scale 0 is the no-effect control and ±100 the full control effect. A digest of the protocol:
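Luminescence readout of luciferin formed from 10uM Luciferin-H EGE (KM level) by 5 nM CYP2C19 in 50mM KPO4. 60 min NADPH-driven reaction at 37C after 10 min compound preincubation; data scaled to 57uM ketoconazole inhibition.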

A short description of assay [5]: qHTS for Inhibitors of Plasmodium falciparum (DD2) proliferation (AID 504314).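 Further: parasite DNA measured by SYBR Green fluorescence after red cell lysis; plate controls were DMSO vehicle for no effect and artemisinin wells for full effect.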 The procedure, abridged:
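Quantitative HTS growth inhibition: SYBR Green I binding to parasite DNA after 72 h drug exposure of infected erythrocytes (0.3% parasitemia, 2.5% hematocrit). Signals normalized per plate to inhibitor and vehicle wells.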

Assay [6] is described as follows: qHTS for Inhibitors of Plasmodium falciparum (GB4) proliferation (AID 504315).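 Further: 0% = DMSO vehicle and -100% = 0.29 µM artemisinin control; nearly all actives have a fitted effect of over 50% in size.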 A digest of the protocol:
(§1)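 Erythrocytes infected with P. falciparum line (0.3% parasitemia, 2.5% hematocrit final) incubated with compounds 72 h at 37 °C, 5% CO2; SYBR Green lysis buffer added, fluorescence read next day. Normalized to 0.29 uM artemisinin and DMSO.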

Assay [7] is described as follows: qHTS for Inhibitors of Plasmodium falciparum (7G8) proliferation (AID 504316). Further: nearly all actives have a fitted effect of over 65% in size. Further: potency means the concentration at half of the fitted maximal effect.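 On activity change, negative = inhibition: series mostly up to about 6.7 µM; 0% = DMSO vehicle and -100% = 0.29 µM artemisinin full kill.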 A digest of the protocol:
as §1

Assay [8] is described as follows: qHTS for Inhibitors of Plasmodium falciparum (HB3) proliferation (AID 504318).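 Further: 0% = DMSO vehicle and -100% = artemisinin control; nearly all actives have a fitted effect of over 60% in size.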 The procedure, abridged: as §1
A short description of assay [9]: qHTS for Inhibitors of Plasmodium falciparum (CP250) proliferation (AID 504320).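 Further: plate controls were DMSO vehicle for no effect and 0.29 µM artemisinin control for full effect.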 The procedure, abridged:
as §1

In assay [10] the target is Atrial natriuretic peptide receptor 1 (Homo sapiens) (UniProt P16066). Nature of the assay: Natriuretic polypeptide receptor (hNpr1) antagonism - Pilot CMLD screen (AID 1347052; calls by dose curve;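 further: cGMP level read as GloSensor luciferase luminescence after agonist stimulation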; further: potency means the concentration at half of the fitted maximal effect;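 on activity change, negative = inhibition: HEK293 cells with hNpr1 stimulated by hNppA peptide at 0.1 nM; series mostly up to about 9.2 µM; on the % scale 0 is the no-effect control and ±100 the full control effect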).
Assay [11] has as its target Cytochrome P450 3A4 (Homo sapiens) (UniProt P08684). Briefly: qHTS Assay for Inhibitors and Substrates of Cytochrome P450 3A4 (AID 884). Further: nearly all actives have a fitted effect of over 50% in size. Further: potency means the concentration at half of the fitted maximal effect. On activity change, negative = inhibition: series mostly up to about 57 µM; on the % scale 0 is the no-effect control and ±100 the full control effect. The procedure, abridged:
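20 nM human CYP3A4 with 25 uM Luciferin-PPXE (at KM) in 200 mM KPO4, preincubated 10 min with compound; NADPH regeneration started a 60 min RT reaction. Luciferin detected by luminescence, normalized to 57 uM ketoconazole as full inhibition.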

Where “and” joins values, the source holds several entries; their conditions need not be identical. Identical values can stand only once. A number with no mark means an inactive call. Inconclusive results are not listed. Calls of active or inactive are those of the source. Unless noted, the call rests on the fitted dose curve; in most records, active means well fitted curve in the direction sought with a large enough effect; inconclusive means small, poorly fitted or top-dose-only effect, or another doubt; inactive means no such curve, though single readings can be large; an effect the other way counts as inactive or inconclusive.

Sequence of Atrial natriuretic peptide receptor 1 (Homo sapiens) (P16066 whole entry, looked up): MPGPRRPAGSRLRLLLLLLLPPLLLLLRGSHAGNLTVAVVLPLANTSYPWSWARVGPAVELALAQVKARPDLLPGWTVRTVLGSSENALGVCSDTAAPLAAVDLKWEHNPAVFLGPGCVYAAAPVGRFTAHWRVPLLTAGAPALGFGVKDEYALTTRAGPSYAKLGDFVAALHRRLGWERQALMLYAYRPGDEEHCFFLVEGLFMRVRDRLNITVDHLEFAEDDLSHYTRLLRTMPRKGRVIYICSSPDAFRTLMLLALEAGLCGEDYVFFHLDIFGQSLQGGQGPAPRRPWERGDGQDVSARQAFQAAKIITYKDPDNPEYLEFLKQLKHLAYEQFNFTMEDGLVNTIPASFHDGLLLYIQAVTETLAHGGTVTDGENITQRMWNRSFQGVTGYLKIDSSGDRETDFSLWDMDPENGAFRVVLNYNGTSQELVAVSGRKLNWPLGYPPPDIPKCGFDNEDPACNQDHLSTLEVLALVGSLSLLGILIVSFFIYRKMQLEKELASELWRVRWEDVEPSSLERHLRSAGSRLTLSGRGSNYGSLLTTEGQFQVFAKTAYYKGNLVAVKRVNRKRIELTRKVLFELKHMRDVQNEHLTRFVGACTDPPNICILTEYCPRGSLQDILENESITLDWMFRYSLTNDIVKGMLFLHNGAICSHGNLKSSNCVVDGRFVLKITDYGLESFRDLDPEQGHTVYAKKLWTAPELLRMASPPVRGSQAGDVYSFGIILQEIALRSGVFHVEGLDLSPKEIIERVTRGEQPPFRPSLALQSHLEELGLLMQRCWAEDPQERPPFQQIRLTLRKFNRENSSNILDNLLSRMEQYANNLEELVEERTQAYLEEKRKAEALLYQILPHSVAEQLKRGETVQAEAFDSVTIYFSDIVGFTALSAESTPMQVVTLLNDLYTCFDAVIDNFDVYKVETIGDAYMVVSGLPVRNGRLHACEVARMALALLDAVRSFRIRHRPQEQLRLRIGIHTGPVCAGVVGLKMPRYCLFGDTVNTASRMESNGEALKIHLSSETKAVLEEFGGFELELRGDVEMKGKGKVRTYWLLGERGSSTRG
Sequence of Cytochrome P450 2C19 (Homo sapiens) (P33261 whole entry, looked up): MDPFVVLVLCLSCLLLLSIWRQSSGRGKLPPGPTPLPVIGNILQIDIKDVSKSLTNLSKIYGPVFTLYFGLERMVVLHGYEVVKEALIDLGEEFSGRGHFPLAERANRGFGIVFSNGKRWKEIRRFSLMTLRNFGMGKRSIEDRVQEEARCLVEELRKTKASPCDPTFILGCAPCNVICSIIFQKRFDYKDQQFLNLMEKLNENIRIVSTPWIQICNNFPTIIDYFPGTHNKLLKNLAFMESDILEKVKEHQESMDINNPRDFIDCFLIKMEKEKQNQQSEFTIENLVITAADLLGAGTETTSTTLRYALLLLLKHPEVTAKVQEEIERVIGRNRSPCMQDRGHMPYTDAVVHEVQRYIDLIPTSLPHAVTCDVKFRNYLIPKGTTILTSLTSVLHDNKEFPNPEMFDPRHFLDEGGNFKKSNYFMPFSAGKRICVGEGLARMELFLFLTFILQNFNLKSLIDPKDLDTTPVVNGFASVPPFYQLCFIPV
Sequence of Cytochrome P450 3A4 (Homo sapiens) (P08684 whole entry, looked up): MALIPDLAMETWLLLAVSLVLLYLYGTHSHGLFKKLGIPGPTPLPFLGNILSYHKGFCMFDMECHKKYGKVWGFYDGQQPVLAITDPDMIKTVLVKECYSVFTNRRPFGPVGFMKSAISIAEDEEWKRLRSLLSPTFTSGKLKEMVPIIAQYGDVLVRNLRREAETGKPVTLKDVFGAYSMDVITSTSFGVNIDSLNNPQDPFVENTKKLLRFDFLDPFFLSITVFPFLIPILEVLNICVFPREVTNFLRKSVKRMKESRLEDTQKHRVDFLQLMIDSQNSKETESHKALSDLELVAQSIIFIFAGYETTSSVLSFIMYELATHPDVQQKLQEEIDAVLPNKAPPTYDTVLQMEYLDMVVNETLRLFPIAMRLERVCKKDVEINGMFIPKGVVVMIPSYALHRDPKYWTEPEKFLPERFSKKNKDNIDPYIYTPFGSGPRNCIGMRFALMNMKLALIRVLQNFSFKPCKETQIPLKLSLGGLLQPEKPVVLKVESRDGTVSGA
Sequence of Cytochrome P450 2D6 (Homo sapiens) (P10635 whole entry, looked up): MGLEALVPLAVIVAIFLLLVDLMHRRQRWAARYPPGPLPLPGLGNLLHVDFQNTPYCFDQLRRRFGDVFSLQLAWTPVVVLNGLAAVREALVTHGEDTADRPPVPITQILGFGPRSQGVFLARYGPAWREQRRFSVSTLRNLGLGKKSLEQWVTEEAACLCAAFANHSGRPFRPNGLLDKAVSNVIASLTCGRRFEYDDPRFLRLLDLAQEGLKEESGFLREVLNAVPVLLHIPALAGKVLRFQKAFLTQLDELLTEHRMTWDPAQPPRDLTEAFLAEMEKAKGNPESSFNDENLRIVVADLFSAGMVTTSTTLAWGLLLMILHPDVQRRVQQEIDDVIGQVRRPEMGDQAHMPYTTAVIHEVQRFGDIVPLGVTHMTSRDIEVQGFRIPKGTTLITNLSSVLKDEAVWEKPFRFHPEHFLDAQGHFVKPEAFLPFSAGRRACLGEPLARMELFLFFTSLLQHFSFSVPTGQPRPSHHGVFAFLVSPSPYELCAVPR
Sequence of Cytochrome P450 2C9 (Homo sapiens) (P11712 whole entry, looked up): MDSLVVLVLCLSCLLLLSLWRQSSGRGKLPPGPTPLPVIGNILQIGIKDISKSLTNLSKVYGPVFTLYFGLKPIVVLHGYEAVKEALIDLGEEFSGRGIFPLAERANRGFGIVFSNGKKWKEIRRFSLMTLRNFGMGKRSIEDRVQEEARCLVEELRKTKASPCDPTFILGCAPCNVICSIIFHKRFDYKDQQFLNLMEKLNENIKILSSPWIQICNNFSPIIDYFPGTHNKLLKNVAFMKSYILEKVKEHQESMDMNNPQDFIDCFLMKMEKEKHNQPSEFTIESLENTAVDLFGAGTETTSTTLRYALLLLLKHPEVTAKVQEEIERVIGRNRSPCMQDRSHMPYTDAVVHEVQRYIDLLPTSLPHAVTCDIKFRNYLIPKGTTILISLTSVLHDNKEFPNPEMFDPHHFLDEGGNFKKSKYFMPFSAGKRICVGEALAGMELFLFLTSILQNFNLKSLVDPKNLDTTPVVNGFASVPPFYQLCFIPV

Regarding `COc1ccc(C(=O)CC(=O)c2c(O)cc(OC)cc2OC)cc1`, the activity change, negative = inhibition in assay [1] was -6.49% [at 11.4 µM]. The activity change, positive = activation in [2] was -41.2% [at 11.4 µM]. Besides, the figures for the Potency in assay [3] and in assay [4] were 1260 nM (active) and 398 nM (active), respectively. The Potency result in assay [5], in assay [6], in [7], in [8], in [9] and in [10] was “inactive” in each case.

Turning to `COC(=O)C1=NOC2(C=C(Br)C(OC)=C(Br)C2=O)C1` (centres undefined), the activity change, negative = inhibition is -4.18% [at 11.4 µM] in assay [1], -15.6% [at 11.4 µM] in [11] and -8.27% [at 11.4 µM] in [3]. Moreover, the activity, negative = inhibition in [4] is -27.3% [at 11.4 µM]. For the same compound, the Potency result in assay [5], in assay [6], in [7], in assay [8], in [9] and in [10] was “inactive” in each case.

For the compound `CCCCC1=CC2=C(c3ccco3)C(=O)C(C)(OC(=O)c3ccc(OC)cc3)C(=O)C2=CN1Cc1ccc2c(c1)OCO2` (centres undefined), the activity, negative = inhibition in assay [5] was 4.29% [at 1.12 µM]. Besides, the Potency result in assay [6], in [7], in [9] and in [10] was “inactive” each time.

Consider `CCCCc1nc2c(c3c1C[C@H](C)OC3)CN(S(=O)(=O)c1ccc(C)cc1)CC2`, for which the Potency entry in [5], in [6], in [7], in assay [8], in assay [9] and in assay [10] was “inactive” each time.

In the case of `C=CC1=C2C=C(C3CC3)N(Cc3ccc4c(c3)OCO4)C=C2C(=O)C(C)(OC(=O)c2ccco2)C1=O` (centres undefined), in [5], the activity, negative = inhibition is 4.05% [at 1.12 µM]. Also, the Potency entry in assay [6], in assay [7], in assay [8], in assay [9] and in assay [10] was “inactive” in each case.

`Cc1ccc(S(=O)(=O)n2c3ccccc3c3nnc(C(=O)c4ccccc4)nc32)cc1`: the Potency in assay [11] is 3980 nM (active). Further, in assay [2], the activity change, positive = activation was -61.8% [at 11.4 µM]. Also, the Potency entry in assay [5], in assay [6], in [7], in assay [8], in assay [9] and in [10] was “inactive” throughout.

For `Cc1c(O)c(=O)c2ccccc2n1C`, the activity change, negative = inhibition is 25.8% [at 11.4 µM] in [1], 0.317% [at 11.4 µM] in assay [11] and 2.15% [at 11.4 µM] in assay [3]. Also, in assay [4], the activity, negative = inhibition was 73.4% [at 11.4 µM]. Moreover, the Potency result in assay [5], in assay [6], in assay [7], in assay [8], in [9] and in assay [10] was “inactive” throughout.

Regarding `CCCC[C@@H]1CN2[C@H](c3ccc(Br)cc3)[C@H](C)CC[C@H]2C(=O)O1`, the activity change, positive = activation in [2] is -42.5% [at 11.4 µM]. The Potency was 3980 nM (active) in assay [4] and 944 nM (active) in [10]. Also, the Potency entry in [5], in [6], in assay [7], in assay [8] and in [9] was “inactive” in each case.

Take `COC(=O)C1=C(C(=O)OC)[C@@H]2N(C)c3ccccc3[C@@]23CCC(=O)N(Cc2ccco2)C3=N1`: the Potency result in assay [5], in [6], in [7], in assay [9] and in assay [10] was “inactive” each time.

For the compound `CC(C)=CCCC(C)=CCON=C1C[C@@H](O)[C@@H](O)[C@@H]2[C@H]3C(=O)N(Cc4ccc5c(c4)OCO5)C(=O)[C@@H]3CC[C@@H]12`, the Potency entry in assay [5], in assay [6], in [7], in [9] and in assay [10] was “inactive” in each case.

For the compound `CC(=O)OC[C@H]1O[C@H](C#CCCCc2ccccc2)C=C[C@H]1OC(C)=O`, the Potency entry in assay [5], in assay [6], in assay [7], in assay [9] and in assay [10] was “inactive” in each case.

For the compound `CON(C)C(=O)c1nnc2c3ccccc3n(S(=O)(=O)c3ccc(C)cc3)c2n1`, the activity change, positive = activation in assay [2] was -39.7% [at 11.4 µM] and -50.5% [at 11.4 µM]. For the same compound, the Potency result in assay [5], in [6], in assay [7], in assay [8], in assay [9] and in assay [10] was “inactive” throughout.

With `Cc1cc(C)c(S(=O)(=O)OC[C@H]2C=CC[C@@H](CCC[C@H]3O[C@H](C(=O)OC(C)C)CC[C@@H]3C)O2)c(C)c1`, the Potency entry in assay [5], in assay [6], in [7], in [9] and in assay [10] was “inactive” each time.

As for `O=P1(O)Oc2c(-c3ccccc3)cc3ccccc3c2-c2c(c(-c3ccccc3)cc3ccccc23)O1`, the Potency result in [5], in [6], in assay [7], in assay [9] and in [10] was “inactive” throughout.

Consider `COCn1c2ccccc2c2nnc(C(=O)O)nc21`, for which the activity change, negative = inhibition is -6.97% [at 11.4 µM] in [1], -11.5% [at 11.4 µM] in [11] and 12.8% [at 11.4 µM] in [3]. Also, in assay [4], the activity, negative = inhibition is 65.8% [at 11.4 µM]. The Potency result in assay [5], in assay [6], in assay [7], in assay [8], in assay [9] and in assay [10] was “inactive” in each case.

As to `C=CCC1(O)C=CCC2C3C4C(OC(C)(C)C)C2C1C34` (centres undefined), the activity change, negative = inhibition in [1] was -12.7% [at 11.4 µM]; in assay [11], -11.8% [at 11.4 µM]; in [3] it was -4.54% [at 11.4 µM]. The activity, negative = inhibition in assay [4] is -32.4% [at 11.4 µM]. For the same compound, the Potency result in assay [5], in assay [6], in [7], in assay [8], in assay [9] and in assay [10] was “inactive” throughout.

For the compound `COc1ccc(C(=O)Oc2cc(OC)cc(OC)c2C(C)=O)cc1`, the activity change, negative = inhibition in [1] was 19.9% [at 11.4 µM]; in assay [11], -16.9% [at 11.4 µM]; in [3] it was 5.18% [at 11.4 µM]. The activity, negative = inhibition in [4] is 27.9% [at 11.4 µM]. Further, the Potency result in [5], in assay [6], in assay [7], in assay [8] and in [10] was “inactive” in each case.

As to `CCCNC(=O)OC[C@H]1O[C@H](CCON=C2c3cc(OC)ccc3O[C@H](c3cccc(OC)c3)[C@H]2O)C=C[C@H]1Oc1ccc(OC)cc1`, the Potency entry in assay [5], in assay [6], in [9] and in assay [10] was “inactive” throughout. For the same compound, the Potency in [7] was 1690 nM (active).

As to `CCCCCCCC1=CC2=CC(=O)C(C)(O)C(=O)C2=CN1CCCC` (centres undefined), the activity change, negative = inhibition in [1] was 13.4% [at 11.4 µM]; in [11], -26.9% [at 11.4 µM]. For the same compound, in assay [3], the Potency was 3160 nM (active). Also, in assay [4], the activity, negative = inhibition was 80.9% [at 11.4 µM]. For the same compound, the Potency result in [5], in assay [6], in [7], in assay [8], in assay [9] and in [10] was “inactive” throughout.

The record behind these values is PubChem BioAssay (NCATS).
